“And” between values parts separate entries of the source, which are not always exact repeats. Identical values can stand only once. The panel holds about 83,000 compounds, 20% with a hit somewhere; the sample as a whole holds those more often.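 Results are percent growth after 48 hours of single-concentration exposure. 100 means growth as in untreated cells, lower positive values show inhibition; negative values down to -100 show cell death.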 The source made the active and inactive calls. The calls were made as follows: active = growth percent below 10; inactive = the rest.
system: MDA-MB-468 breast; assay: NCI-60 one-dose screen, 48 h (100 = growth as untreated, 0 = no growth, -100 = all killed); details: 10 µM unless noted

**Q.** How did the growth turn out when `O=C(NCCNc1nccc(-c2c(-c3cccc(O)c3)nc3sccn23)n1)c1cccc(C(F)(F)F)c1` was run?
**A.** 70.5% (inactive)

**Q.** With `CCOC(=O)C1CCc2c(ccc3ccccc23)N1CCC#N` (stereo not given) as the molecule, how does the growth read?
**A.** 73.6% (inactive)

**Q.** For `Cn1c2ccccc2c2c3c(c4c5cccnc5[nH]c4c21)C(=O)N(O)C3=O`, which growth is on record?
**A.** 0.0154% (active)

**Q.** For `c1ccc(-c2oc3ccccc3c2-c2ccccc2)cc1`, which growth is on record?
**A.** 97.9% (inactive)

**Q.** `Cc1c(C(C)(C)C)cc(C(C)(C)C)c2c1CN(C)CO2` was tested. Which growth did it give?
**A.** 122% (inactive)

**Q.** How did the growth turn out when `CCCC(F)C(=O)O` (stereo not given) was run?
**A.** 108% (inactive)

**Q.** With `C=CC(=O)N1CCC[C@H](n2c(=O)n(-c3ccc(Oc4ccccc4)cc3)c3c(N)ncnc32)C1` as the molecule, how does the growth read?
**A.** 0.223% (active)

**Q.** Which growth does the source give for `Cc1ccccc1NC(=O)N/C(N)=N/c1nc2ccccc2s1` here?
**A.** 1.56% (active)

**Q.** With `CCc1ccccc1-n1c(N)c(C#N)c(-c2ccc(N(C)C)cc2)c(C#N)c1=O` as the molecule, how does the growth read?
**A.** 116% (inactive)

**Q.** How did the growth turn out when `CCNC(=O)N1CCc2cc(OC)c(OCCc3ccc(OC)cc3)cc2C1c1ccc([N+](=O)[O-])cc1C` (stereo not given) was run?
**A.** -5.05% (active)

**Q.** How did the growth turn out when `CCCN(CCC)c1ccc(/C=C/c2ccc3cc(OCC)ccc3n2)cc1` was run?
**A.** 74.1% (inactive)

**Q.** `NCCSC(C[N+](=O)[O-])c1ccccc1Cl` (stereo not given) was tested. Which growth did it give?
**A.** 10.2% (inactive)

**Q.** For `O=C(O)C1C(c2ccccc2)c2ccccc2C(O)C1CO` (stereo not given), which growth is on record?
**A.** 117% (inactive)

**Q.** Which growth does the source give for `O=C1OC(c2ccc(-c3ccccc3)cc2)=C/C1=C/c1cccs1` here?
**A.** -47.5% (active)

**Q.** With `CC1=C2[C@@H](CC1)[C@]1(C)O[C@@](C(C)C)(C[C@H]1OC(=O)CO)[C@H]2OC(=O)C1CC1c1ccccc1` (stereo not given in full) as the molecule, how does the growth read?
**A.** 93.3% (inactive)

**Q.** How did the growth turn out when `COc1cc(/C=C/C(=O)c2cccs2)ccc1OCc1ccc(Cl)nc1` was run?
**A.** 57.6% (inactive)

**Q.** `C[C@@H]1COCCN1c1cc(C2([S@](C)(=N)=O)CC2)nc(-c2ccnc3[nH]ccc23)n1` was tested. Which growth did it give?
**A.** 28.3% (inactive)

**Q.** How did the growth turn out when `COc1ccc(/C=C/c2nnc(/C=C/c3ccc(OC)c(OC)c3)o2)cc1OC` was run?
**A.** 19% (inactive)

**Q.** Which growth does the source give for `Cc1cnc(-c2ccc(-c3ccc(NC(=O)Nc4c(F)cc(F)cc4F)cc3F)c3c2C(=O)NC3)[nH]1` here?
**A.** 39.6% (inactive)

**Q.** How did the growth turn out when `CCN(CC)Cc1cc(Nc2c3ccc(Cl)cc3nc3c(C)cccc23)ccc1O` was run?
**A.** -67% (active)

**Q.** How did the growth turn out when `Cc1ccc(/C(N)=N/C(N)=N/c2nc3ccccc3s2)cc1` was run?
**A.** 88.8% (inactive)

**Q.** How did the growth turn out when `O=C(N/N=C\c1ccccc1O)C1CC1` was run?
**A.** 102% (inactive)

**Q.** `CNC(=O)NCC1OC(n2cnc3c(NC(=O)Nc4ccccc4)ncnc32)C2OC(C)(C)OC12` (stereo not given) was tested. Which growth did it give?
**A.** 101% (inactive)

**Q.** For `Cc1c(C(=O)/C=C/c2ccc(Cl)cc2)nnn1-c1ccc2oc(=O)ccc2c1`, which growth is on record?
**A.** 85.9% (inactive)

**Q.** Which growth does the source give for `COc1ccc(-c2ccc(NC(=O)Nc3cccc(C(F)(F)F)c3)c(C)n2)cc1` here?
**A.** 27.5% (inactive)

**Q.** With `Cc1cc(Cl)c2ccc(N(C)C)cc2n1` as the molecule, how does the growth read?
**A.** 94.3% (inactive)

**Q.** For `O=C(N/N=C/c1cccc(O)c1O)c1ccccc1`, which growth is on record?
**A.** -12.6% (active)

**Q.** For `CCCCOC(=O)C1OC(Oc2ccc3c(C)cc(=O)oc3c2)[C@@H](OC(C)=O)C(OC(C)=O)C1OC(C)=O` (stereo not given in full), which growth is on record?
**A.** 101% (inactive)

**Q.** For `CCOC(=O)/C(C#N)=C(\C)CCc1ccccc1`, which growth is on record?
**A.** 76.5% (inactive)

**Q.** With `COC(=O)c1[nH]c(=O)c(C#N)c(C(=O)OC)c1C(=O)c1ccccc1` as the molecule, how does the growth read?
**A.** 102% (inactive)

**Q.** Which growth does the source give for `O=C1N=c2ccccc2=C1c1sc(=S)n(C2CC(=O)N(c3ccc(Cl)cc3)C2=O)c1O` (stereo not given) here?
**A.** 95.2% (inactive)

**Q.** `COC(=O)[C@]12CC[C@@H](C)[C@H](C)[C@@H]1C1=CC[C@@H]3[C@@]4(C)C(C=O)=C[C@@](C)(COC(=O)/C=C/c5ccccc5)[C@@H]4[C@H](O)C[C@@]3(C)[C@]1(C)CC2` was tested. Which growth did it give?
**A.** 14.9% (inactive)

**Q.** How did the growth turn out when `COc1ccc(Cn2nc(-c3cc(OC)c(OC)c(OC)c3)c3c2CCc2cnoc2-3)cc1OC` was run?
**A.** -12.8% (active)

**Q.** How did the growth turn out when `COc1ccc(/C=N\N2CCOCC2)cc1OC1CCCC1` was run?
**A.** 117% (inactive)

**Q.** With `CCN(CC)CCCC(CNc1ccnc2cc(Cl)ccc12)c1ccc(Cl)cc1` (stereo not given) as the molecule, how does the growth read?
**A.** -78.1% (active) and -70.5% (active)

**Q.** `FCc1nc2nc(Cl)c(Cl)nc2[nH]1` was tested. Which growth did it give?
**A.** 93.2% (inactive)

**Q.** With `COc1cccc(/C=C/C(=O)/C=C(/C=C/c2cccc(OC)c2OC)OB(F)F)c1OC` as the molecule, how does the growth read?
**A.** 52.7% (inactive)

**Q.** With `Cc1ccc(Nc2cc(N)nc(N)n2)cc1` as the molecule, how does the growth read?
**A.** 92.2% (inactive)

**Q.** `O=C1C=C(O)C(=O)C(CC2=C(O)C(=O)C=C(O)C2=O)=C1O` was tested. Which growth did it give?
**A.** 98.7% (inactive)

**Q.** For `CCOc1nc(-c2ccccc2)cc2c(O)c(C(=O)N/N=C/c3ccc(OC)cc3)[nH]c(=O)c12`, which growth is on record?
**A.** 61.9% (inactive)
